Some test systems named below: NCI-H23 lung; NCI-H226 lung; NCI-H322M lung; HOP-62 NSCLC; NCI-H460 lung; HOP-92 NSCLC; A549/ATCC NSCLC; 786-0 renal; COLO 205 colon; DU-145 prostate; K-562 leukemia; MALME-3M melanoma; MDA-MB-231 breast; RXF 393 renal; SF-268 CNS; SF-295 CNS; SF-539 CNS; UACC-257 melanoma; M14 melanoma; NCI-H522 lung.
Holding throughout (assay): NCI-60 one-dose screen, 48 h (100 = growth as untreated, 0 = no growth, -100 = all killed)
Holding throughout (details): 10 µM unless noted

Several values for one entry are separate records, joined by “and”; a condition that tells them apart may be missing. Identical values can stand only once. About 83,000 compounds went through this panel and 20% of them were active in at least one assay; those are over-represented in the sample as a whole.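 Each cell line was grown in a 96-well plate and treated with one concentration of compound for 48 hours. Values below 10 were considered active.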 Activity calls are given as the source filed them.

`Cc1cc(N(CCCl)CCCl)ccc1/C=N\NC(=O)c1cccnc1`: the growth is 66.1% (inactive) and 73.8% (inactive) with NCI-H23 lung; -36.1% (active) and 11.8% (inactive) with NCI-H226 lung; 108% (inactive) and 97.9% (inactive) in the assay on NCI-H322M lung; 80.4% (inactive) and 87.5% (inactive) in the assay on HOP-62 NSCLC; 21.2% (inactive) and 28.7% (inactive) in the assay with NCI-H460 lung; 88.9% (inactive) and 94.3% (inactive) in the assay with HOP-92 NSCLC. Further, the growth in the assay with A549/ATCC NSCLC is 73.5% (inactive) and 82.5% (inactive); with 786-0 renal, 81.1% (inactive) and 84% (inactive); in the assay with COLO 205 colon, 94.1% (inactive) and 102% (inactive); in the assay with DU-145 prostate it was 75.6% (inactive) and 75.4% (inactive); with K-562 leukemia, 85.2% (inactive) and 91.8% (inactive); with MALME-3M melanoma, 107% (inactive). Moreover, the growth in the assay with MDA-MB-231 breast was 112% (inactive) and 94.5% (inactive); in the assay on RXF 393 renal, 100% (inactive) and 85.6% (inactive); in the assay with SF-268 CNS it was 80.4% (inactive) and 72.5% (inactive); in the assay with SF-295 CNS it was 49.6% (inactive); in the assay with SF-539 CNS it was 54.2% (inactive) and 73.7% (inactive); in the assay with UACC-257 melanoma, 84.9% (inactive) and 88.6% (inactive). Besides, the growth with M14 melanoma was 96% (inactive) and 92.1% (inactive).
For the compound `O=P1(N(CCCl)CCCl)NCCCO1` (stereo unspecified), the growth was 112% (inactive) with NCI-H23 lung; 101% (inactive) in the assay on NCI-H226 lung; 104% (inactive) in the assay with NCI-H322M lung; 105% (inactive) with HOP-62 NSCLC; 104% (inactive) in the assay on NCI-H460 lung; 131% (inactive) in the assay on HOP-92 NSCLC. Further, the growth with NCI-H522 lung is 109% (inactive); with 786-0 renal, 104% (inactive); with COLO 205 colon it was 116% (inactive); in the assay with DU-145 prostate it was 124% (inactive); with K-562 leukemia, 104% (inactive); with MALME-3M melanoma it was 96.5% (inactive). The growth is 107% (inactive) in the assay on MDA-MB-231 breast; 110% (inactive) in the assay on RXF 393 renal; 117% (inactive) in the assay with SF-268 CNS; 107% (inactive) in the assay with SF-295 CNS; 110% (inactive) with SF-539 CNS; 109% (inactive) with UACC-257 melanoma. The growth with M14 melanoma is 101% (inactive).
In the case of `C[Se]/C=C1/C(=O)N(c2c(Cl)cccc2Cl)c2ccccc21`, the growth was 39% (inactive) with NCI-H23 lung; 10.9% (inactive) in the assay with NCI-H226 lung; 37.5% (inactive) with NCI-H322M lung; 14.6% (inactive) in the assay with NCI-H460 lung; 15.7% (inactive) with HOP-92 NSCLC; 21.1% (inactive) in the assay on NCI-H522 lung. Further, the growth with A549/ATCC NSCLC was 7.85% (active); in the assay on 786-0 renal, 51.1% (inactive); in the assay with COLO 205 colon, 38.9% (inactive); in the assay on DU-145 prostate, 43.9% (inactive); in the assay with K-562 leukemia, 20.3% (inactive); with MALME-3M melanoma it was 37.4% (inactive). Besides, the growth in the assay on MDA-MB-231 breast is 31.1% (inactive); in the assay on RXF 393 renal it was 19.4% (inactive); in the assay on SF-268 CNS, 8.58% (active); with SF-295 CNS it was 38% (inactive); with SF-539 CNS, 0.963% (active); in the assay on UACC-257 melanoma, -4.62% (active). Besides, in the assay with M14 melanoma, the growth was 20.4% (inactive).
`CCOP(=O)(OCC)C(=O)N(CC)CC`: the growth in the assay on NCI-H23 lung is 105% (inactive); with NCI-H226 lung, 94.3% (inactive); in the assay on NCI-H322M lung it was 105% (inactive); with HOP-62 NSCLC it was 99.9% (inactive); in the assay on NCI-H460 lung, 103% (inactive); with NCI-H522 lung, 91.7% (inactive). The growth with A549/ATCC NSCLC was 98.4% (inactive); in the assay with 786-0 renal it was 98% (inactive); in the assay on COLO 205 colon, 118% (inactive); in the assay on DU-145 prostate, 107% (inactive); in the assay with K-562 leukemia it was 121% (inactive); in the assay with MALME-3M melanoma, 108% (inactive). The growth in the assay with MDA-MB-231 breast is 99.8% (inactive); in the assay with RXF 393 renal, 101% (inactive); in the assay with SF-268 CNS, 101% (inactive); in the assay with SF-295 CNS, 98.8% (inactive); in the assay with SF-539 CNS, 113% (inactive); in the assay on UACC-257 melanoma, 88.4% (inactive). In addition, in the assay with M14 melanoma, the growth was 101% (inactive).
As to `C[C@]12CCc3sc(Nc4ccc(OC(F)(F)F)cc4)nc3C1=CC[C@@H]1[C@@H]2CC[C@]2(C)C(=O)CC[C@@H]12`, the growth was 75.5% (inactive) in the assay on NCI-H23 lung; 74.9% (inactive) in the assay with NCI-H226 lung; 77.3% (inactive) in the assay with NCI-H322M lung; 53.3% (inactive) in the assay with NCI-H460 lung; 75% (inactive) in the assay on HOP-92 NSCLC; 89.1% (inactive) in the assay on NCI-H522 lung. Further, the growth with A549/ATCC NSCLC was 67% (inactive); in the assay on 786-0 renal it was 30.5% (inactive); in the assay on COLO 205 colon, 67.9% (inactive); in the assay with DU-145 prostate, 66.1% (inactive); with K-562 leukemia, 8.2% (active); in the assay on MALME-3M melanoma it was 76.8% (inactive). The growth in the assay with MDA-MB-231 breast is 73.5% (inactive); in the assay on RXF 393 renal, -32.2% (active); in the assay on SF-268 CNS it was 68.6% (inactive); with SF-295 CNS it was -2.71% (active); with SF-539 CNS, -5.4% (active); with UACC-257 melanoma, 84% (inactive). Further, in the assay with M14 melanoma, the growth was 83.9% (inactive).
Consider `ClC1OC(Cl)(Cl)C(Cl)(Cl)OC1(Cl)Cl` (stereo unspecified), for which the growth with NCI-H23 lung was 98.6% (inactive); with NCI-H226 lung, 94.7% (inactive); with NCI-H322M lung it was 100% (inactive); in the assay on HOP-62 NSCLC, 104% (inactive); in the assay with NCI-H460 lung, 128% (inactive); in the assay with NCI-H522 lung it was 89.4% (inactive). Also, the growth was 102% (inactive) in the assay with A549/ATCC NSCLC; 109% (inactive) with 786-0 renal; 110% (inactive) in the assay on COLO 205 colon; 114% (inactive) with DU-145 prostate; 98.1% (inactive) with K-562 leukemia; 97.5% (inactive) in the assay on MALME-3M melanoma. The growth with MDA-MB-231 breast is 105% (inactive); in the assay with RXF 393 renal it was 110% (inactive); with SF-268 CNS, 108% (inactive); in the assay with SF-295 CNS, 109% (inactive); with SF-539 CNS it was 91% (inactive); in the assay on UACC-257 melanoma it was 99.5% (inactive). Also, the growth in the assay with M14 melanoma is 98.1% (inactive).
Turning to `C/C=C(/C)C(=O)O[C@H]1CC[C@@]2(C)[C@@H]3CC[C@H]4[C@]5(O)C[C@H](O)[C@@]6(O)[C@@H](CN7C[C@@H](C)CC[C@H]7[C@@]6(C)O)[C@]5(O)C[C@@]42O[C@@]13O`, the growth with NCI-H23 lung was 106% (inactive); in the assay with NCI-H226 lung, 102% (inactive); in the assay with NCI-H322M lung, 97.9% (inactive); with HOP-62 NSCLC it was -56.5% (active); in the assay on NCI-H460 lung, 110% (inactive); in the assay on A549/ATCC NSCLC, 94% (inactive). The growth in the assay with 786-0 renal is 89.9% (inactive); in the assay with COLO 205 colon, 118% (inactive); in the assay with DU-145 prostate it was 138% (inactive); with K-562 leukemia, 136% (inactive); in the assay with MALME-3M melanoma, 92.7% (inactive); in the assay on MDA-MB-231 breast it was 130% (inactive). Moreover, the growth with RXF 393 renal is 108% (inactive); in the assay on SF-268 CNS, 116% (inactive); with SF-295 CNS, 100% (inactive); in the assay on SF-539 CNS, 111% (inactive); with UACC-257 melanoma, 102% (inactive); in the assay with M14 melanoma, 102% (inactive).
On to `O=[N+]([O-])c1ccc(P(=O)(O)O)cc1`, for which the growth with NCI-H23 lung was 105% (inactive); in the assay on NCI-H226 lung, 97.6% (inactive); with NCI-H322M lung, 101% (inactive); in the assay with NCI-H460 lung, 103% (inactive); with HOP-92 NSCLC, 85% (inactive); in the assay with NCI-H522 lung, 92.3% (inactive). Further, the growth in the assay with A549/ATCC NSCLC is 103% (inactive); in the assay with 786-0 renal, 96% (inactive); with COLO 205 colon, 103% (inactive); in the assay with DU-145 prostate, 110% (inactive); in the assay with K-562 leukemia, 108% (inactive); in the assay on MALME-3M melanoma it was 92.6% (inactive). Besides, the growth is 109% (inactive) with MDA-MB-231 breast; 103% (inactive) with RXF 393 renal; 106% (inactive) in the assay on SF-268 CNS; 96% (inactive) in the assay on SF-295 CNS; 103% (inactive) with SF-539 CNS; 111% (inactive) in the assay with UACC-257 melanoma. Further, the growth in the assay on M14 melanoma was 96.1% (inactive).
